Measurements published in PubChem BioAssay AID1159580 (chemical genetic matrix, 2015).
Screen size: about 5,500 compounds; about 2,000 (36%) were called active. Inconclusive results (about 18%) are left out. Rule as the data show it: active = normalized growth mostly below about 0.91 (no sharp cut-off); inconclusive = no clear call, values can overlap the other calls; inactive = mostly above about 0.92. Some of the results follow.

Assay: chemical genetic growth profiling, strain panel (AID 1159580);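 also: tested at 20 µM; growth read once vehicle control cultures reached saturation at 30 °C; 1 = growth at the plate median or of vehicle wells; lower values mean less growth of the strain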
Conditions: S. cerevisiae deletion strains, growth OD

Measured: normalized growth

NC(=O)c1cc(N2CC2)c([N+](=O)[O-])cc1[N+](=O)[O-]
inactive: locus YAL040C, strain CLN3, active compounds read low 1 | locus YCL061C, strain MRC1 (second series), active compounds read low 0.994 | locus YDR363W, strain ESC2, active compounds read low 0.993 | locus YER002W, strain NOP16, active compounds read low 1.02 | locus YMR263W, strain SAP30, active compounds read low 1 | locus YMR307W, strain GAS1, active compounds read low 0.986 | locus YNL175C, strain NOP13, active compounds read low 1.02 | locus YNL197C, strain WHI3, active compounds read low 1 | locus YNL224C, strain SQS1, active compounds read low 0.997 | locus YOR083W, strain WHI5 (second series), active compounds read low 1.01
